Data as given in PubChem BioAssay (NCATS).
Records with an inconclusive call do not appear. Unmarked numbers belong to inactive results. The source made the active and inactive calls. Calls follow the shape of the dose curve; as a rule, active = well fitted curve in the direction sought with a large enough effect; inconclusive = small, poorly fitted or top-dose-only effect, or another doubt; inactive = no such curve, though single readings can be large; an effect the other way counts as inactive or inconclusive.

Legend:
[1] = Quantitative High-Throughput drug screen in 47 multiple myeloma cell lines against the NCATS MIPE library collection: KMS26_JCRB cell viability assay (AID 1918975); also: nearly all actives have a fitted effect of over 45% in size
How it was run: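 Myeloma cells (500 per well) were exposed to MIPE 4.0 compounds by pin transfer and incubated 48 hours at 37C, 5% CO2. Viability was read as ATP by CellTiter-Glo luminescence, normalised to DMSO (100%) and media-only (0%) wells.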

[2] = Quantitative High-Throughput drug screen in 47 multiple myeloma cell lines against the NCATS MIPE library collection: MMM1_PLB cell viability assay (AID 1918976); also: nearly all actives have a fitted effect of over 35% in size
How it was run: (§1)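 Plated at 500 cells per well, myeloma lines received MIPE 4.0 compounds by pin tool. Following 48 h culture at 37 °C, CellTiter-Glo luminescence gave viability relative to DMSO and media-only controls.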

[3] = Quantitative High-Throughput drug screen in 47 multiple myeloma cell lines against the NCATS MIPE library collection: MM1S_ATCC cell viability assay (AID 1918980); also: nearly all actives have a fitted effect of over 45% in size
How it was run: as §1

[4] = Quantitative High-Throughput drug screen in 47 multiple myeloma cell lines against the NCATS MIPE library collection: MM1R_ATCC cell viability assay (AID 1918981); also: nearly all actives have a fitted effect of over 35% in size
How it was run: as §1

[5] = Quantitative High-Throughput drug screen in 47 multiple myeloma cell lines against the NCATS MIPE library collection: LP1_DSMZ cell viability assay (AID 1918982); also: nearly all actives have a fitted effect of over 35% in size
How it was run: as §1

[6] = Quantitative High-Throughput drug screen in 47 multiple myeloma cell lines against the NCATS MIPE library collection: L363_DSMZ cell viability assay (AID 1918984); also: nearly all actives have a fitted effect of over 40% in size
How it was run: as §1

[7] = Quantitative High-Throughput drug screen in 47 multiple myeloma cell lines against the NCATS MIPE library collection: OCIMY5_PLB cell viability assay (AID 1918988); also: nearly all actives have a fitted effect of over 65% in size
How it was run: as §1

[8] = Quantitative High-Throughput drug screen in 47 multiple myeloma cell lines against the NCATS MIPE library collection: OPM1_PLB cell viability assay (AID 1918989); also: nearly all actives have a fitted effect of over 40% in size
How it was run: as §1

[9] = Quantitative High-Throughput drug screen in 47 multiple myeloma cell lines against the NCATS MIPE library collection: SKMM1_PLB cell viability assay (AID 1919863); details: SKMM1 myeloma viability, CellTiter-Glo ATP, 48 h; viability: hits give low values; also: nearly all actives have a fitted effect of over 35% in size; as to viability: series mostly up to about 46 µM
How it was run: as §1

[10] = Quantitative High-Throughput drug screen in 47 multiple myeloma cell lines against the NCATS MIPE library collection: U266_ATCC cell viability assay (AID 1919864); also: nearly all actives have a fitted effect of over 35% in size
How it was run: as §1

[11] = Quantitative High-Throughput drug screen in 47 multiple myeloma cell lines against the NCATS MIPE library collection: XG6_PLB cell viability assay (AID 1919865); also: nearly all actives have a fitted effect of over 40% in size
How it was run: as §1

[12] = Quantitative High-Throughput drug screen in 47 multiple myeloma cell lines against the NCATS MIPE library collection: XG1_PLB cell viability assay (AID 1919866); also: nearly all actives have a fitted effect of over 35% in size
How it was run: as §1

[13] = Quantitative High-Throughput drug screen in 47 multiple myeloma cell lines against the NCATS MIPE library collection: NCIH929_DSMZ cell viability assay (AID 1918978); also: nearly all actives have a fitted effect of over 35% in size
How it was run: as §1

[14] = Quantitative High-Throughput drug screen in 47 multiple myeloma cell lines against the NCATS MIPE library collection: KMS28PE_JCRB cell viability assay (AID 1918983); also: nearly all actives have a fitted effect of over 35% in size
How it was run: as §1

[15] = Quantitative High-Throughput drug screen in 47 multiple myeloma cell lines against the NCATS MIPE library collection: OCIMY7_PLB cell viability assay (AID 1918987); also: nearly all actives have a fitted effect of over 65% in size
How it was run: as §1

[16] = Quantitative High-Throughput drug screen in 47 multiple myeloma cell lines against the NCATS MIPE library collection: VP6_DJ cell viability assay (AID 1919867); also: nearly all actives have a fitted effect of over 40% in size
How it was run: as §1

[17] = Quantitative High-Throughput drug screen in 47 multiple myeloma cell lines against the NCATS MIPE library collection: KMS34_JCRB cell viability assay (AID 1918985); also: nearly all actives have a fitted effect of over 40% in size
How it was run: as §1

[18] = Quantitative High-Throughput drug screen in 47 multiple myeloma cell lines against the NCATS MIPE library collection: OCIMY1_PLB cell viability assay (AID 1918979); also: nearly all actives have a fitted effect of over 35% in size; as to viability: series mostly up to about 46 µM
How it was run: as §1
Potency is read from the fitted curve at half-maximal effect.

Row | Compound | Potency [1] | Potency [2] | Potency [3] | Potency [4] | Potency [5] | Potency [6] | Potency [7] | Potency [8] | Potency [9] | Potency [10] | Potency [11] | Potency [12] | Potency [13] | Potency [14] | Potency [15] | Potency [16] | Potency [17] | Potency [18] | viability [9] [%]
1 | Cc1cccc(C=NNc2cc(N3CCOCC3)nc(OCCc3ccccn3)n2)c1 | 0.118 µM (active) | 16.6 µM (active) | 16.6 µM (active) | 6.62 µM (active) | 11.8 µM (active) | 0.235 µM (active) | 23.5 µM (active) | 4.18 µM (active) | 16.6 µM (active) | 6.62 µM (active) | 16.6 µM (active) | 23.5 µM (active) | – | – | – | – | – | – | –
2 | Cc1cn2c(-c3cn[nH]c3)cnc2c(Nc2ccc(C(=O)N3CCNCC3)cc2F)n1 | 16.6 µM (active) | 14.8 µM (active) | 4.69 µM (active) | 20.9 µM (active) | – | – | – | 18.7 µM (active) | 18.7 µM (active) | – | 2.96 µM (active) | – | 8.33 µM (active) | 18.7 µM (active) | 10.5 µM (active) | 8.33 µM (active) | – | – | –
3 | COc1cc(C)c(Sc2cnc(NC(=O)c3ccc(CNC(C)C(C)C)cc3)s2)cc1C(=O)N1CCN(C(C)=O)CC1 (configuration not stated) | 14.8 µM (active) | 4.69 µM (active) | 16.6 µM (active) | 14.8 µM (active) | – | 9.35 µM (active) | 5.26 µM (active) | 18.7 µM (active) | 18.7 µM (active) | 23.5 µM (active) | 16.6 µM (active) | 18.7 µM (active) | 2.96 µM (active) | 14.8 µM (active) | 10.5 µM (active) | 7.43 µM (active) | – | – | –
4 | CCS(=O)(=O)c1cccc(-c2cc(C(=O)NC3CCN(C)CC3)c(C)c3[nH]c4ncc(C)cc4c23)c1 | 2.96 µM (active) | 4.18 µM (active) | 1.66 µM (active) | 1.66 µM (active) | 7.43 µM (active) | 1.48 µM (active) | 1.48 µM (active) | 0.59 µM (active) | 8.33 µM (active) | 0.935 µM (active) | 0.833 µM (active) | 0.526 µM (active) | 1.18 µM (active) | 1.87 µM (active) | 4.18 µM (active) | 0.935 µM (active) | 0.935 µM (active) | – | –
5 | CC(C)c1cc(-c2n[nH]c(=O)n2-c2ccc3c(ccn3C)c2)c(O)cc1O | 0.0372 µM (active) | 0.0743 µM (active) | 0.059 µM (active) | 0.0469 µM (active) | – | 0.0118 µM (active) | – | 0.0296 µM (active) | 0.0743 µM (active) | 0.0372 µM (active) | 0.059 µM (active) | 0.0296 µM (active) | 0.0209 µM (active) | 0.0132 µM (active) | 0.0118 µM (active) | 0.0209 µM (active) | 0.0264 µM (active) | 0.0469 µM (active) | –
6 | COC(=O)C1=C(C)NC(C)=C(C(=O)OCCN2CCN(C(c3ccccc3)c3ccccc3)CC2)C1c1cccc([N+](=O)[O-])c1 (configuration not stated) | inactive | inactive | – | inactive | – | inactive | – | inactive | – | – | 2.64 µM (active) | inactive | – | inactive | inactive | 4.18 µM (active) | – | inactive | 126
7 | C[C@@H](Oc1cc(-n2cnc3ccc(CN4CCN(C)CC4)cc32)sc1C(N)=O)c1ccccc1C(F)(F)F | 5.26 µM (active) | 16.6 µM (active) | 2.35 µM (active) | 0.059 µM (active) | – | 0.0118 µM (active) | 0.0469 µM (active) | – | – | 16.6 µM (active) | – | – | 20.9 µM (active) | 0.0935 µM (active) | – | 18.7 µM (active) | 0.0418 µM (active) | – | –
8 | C=C1C(=CC=C2CCCC3(C)[C@@H]([C@H](C)C=CC=CC(O)(CC)CC)CC[C@@H]23)C[C@@H](O)C[C@@H]1O (some centres not stated) | 23.5 µM (active) | 20.9 µM (active) | 10.5 µM (active) | 14.8 µM (active) | – | 23.5 µM (active) | 10.5 µM (active) | 18.7 µM (active) | – | 23.5 µM (active) | 18.7 µM (active) | 20.9 µM (active) | – | 26.4 µM (active) | 29.6 µM (active) | 10.5 µM (active) | 20.9 µM (active) | – | –
9 | COc1ccc(C(=O)CC2(O)C(=O)Nc3c(Cl)ccc(Cl)c32)cc1 (configuration not stated) | 2.96 µM (active) | 14.8 µM (active) | 18.7 µM (active) | 5.26 µM (active) | – | 1.66 µM (active) | 1.87 µM (active) | 9.35 µM (active) | 1.18 µM (active) | – | 0.833 µM (active) | 0.833 µM (active) | 18.7 µM (active) | 3.72 µM (active) | 0.526 µM (active) | 2.96 µM (active) | 2.96 µM (active) | – | –
10 | CC[C@@H]1C(=O)N(C)c2cnc(Nc3ccc(C(=O)NC4CCN(C)CC4)cc3OC)nc2N1C1CCCC1 | 3.72 µM (active) | 13.2 µM (active) | 4.18 µM (active) | 1.18 µM (active) | 0.166 µM (active) | – | 0.0372 µM (active) | 0.0935 µM (active) | 0.235 µM (active) | 23.5 µM (active) | – | – | 2.35 µM (active) | 0.0743 µM (active) | – | 2.96 µM (active) | 0.187 µM (active) | 0.469 µM (active) | –
